Only some compounds are listed: those with a hit (about 3.6% of all), similar ones and a draw of the others.
aSyn yeast inh – alpha-synuclein toxicity inhibition in yeast; 370,000 compounds, 0.14% hits; Yeast expressing alpha-synuclein, growth rescue, BacTiter-Glo, 24 h; Potency, µM (series often up to 46.1 µM), without a hit: at the top dose growth rescue (activation), hits mostly activators; also: % of control where 0% means no effect; nearly all actives have a fitted effect of over 65% in size
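Galactose-induced alpha-syn yeast (OD600=0.02, raffinose-pregrown) + pinned cpd, 24 hr, 30 deg C; growth by BacTiter-Glo luminescence. Growth restoration scores as activation.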
Mm-Cpn inhibitor – M. maripaludis TRiC chaperonin inhibition; purified Mm-Cpn ATPase, ADP Transcreener TR-FRET; Potency, µM (series often up to 76.9 µM), inactives show at the top dose activity, negative = inhibition, actives largely listed as inhibitors; 330,000 compounds, 0.031% hits; also: % is scaled to controls: 0 for no effect and ±100 for the full control effect; nearly all actives have a fitted effect of over 80% in size
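Inhibition of chaperonin ATP hydrolysis is measured as reduced ADP production, detected by competitive TR-FRET in which signal falls with ADP. Final enzyme 25 nM and ATP 10 uM, reacted 30 min at 37°C.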
Abeta rescue – A-beta toxicity reversal in yeast. yeast expressing A-beta42, growth rescue, OD600, 48 h; response scale: 0% DMSO, 100% iron-clioquinol control. Potency, µM (doses to about 46.1 µM), hits mostly activators. 410,000 compounds, 0.063% hits; also: nearly all actives have a fitted effect of over 55% in size
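Growth rescue measured by 600 nm absorbance after 48 h yeast culture at 30 C with compound. Values normalized between DMSO and an equimolar ferric chloride plus clioquinol control.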
ClpP mod – qHTS Assay for Activators of ClpP | purified B. subtilis ClpP, FRET peptide cleavage, 20 min | Potency, µM (series often up to 57.5 µM), inactives show top-dose activity change, negative = active | 340,000 compounds, 1.9% hits; active = well fitted falling curve with a large enough effect; inconclusive = small, poorly fitted or top-dose-only effect; inactive = no such curve, though single readings can be large or run the other way; also: the source files actives as falling curves though it sought activators and does not explain the sign; nearly all actives have a fitted effect of over 65% in size
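ClpP 10 microg/mL final, pH 8 Tris/KCl buffer with BSA, glycerol, Tween-20; compound pinned in; FRET-FV substrate; RT 20 min; Ex320/Em430; ΔFRET vs ADEP 5.8 microM, DMSO, no enzyme.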
FUS yeast rescue – suppressors of FUS proteinopathy in yeast. S. cerevisiae FUS-expressing, growth rescue, OD600, 24 h. Potency, µM (highest dose often 76.6 µM), most hits filed as activators. 390,000 compounds, 0.24% hits. AID 1347120;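 also: plate controls were DMSO vehicle for no effect and reference control for full effect; nearly all actives have a fitted effect of over 55% in size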
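Compound concentration series was pinned onto galactose-induced FUS-expressing yeast seeded at OD 0.005. Plates sat 24hr at 30C; absorbance at 600 nm gave growth. DMSO served as background control.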
TDP43 rescue – inhibitors of TDP-43 toxicity in yeast | Potency, µM (highest dose often 46.1 µM), for the others: at the highest dose growth rescue (activation), hits mostly activators | TDP-43 expressing yeast growth rescue, BacTiter-Glo, 24 h | AID 652104 | 410,000 compounds, 1.8% hits; also: % of control where 0% means no effect; nearly all actives have a fitted effect of over 50% in size
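Cell-based yeast growth screen: TDP-43 expression induced in galactose, inoculum OD600=0.02 after raffinose pregrowth to mid-log. Read-out BacTiter-Glo luminescence at 24 hr, 30 deg C; inhibition of toxicity seen as signal increase.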
Active calls of the source: *; i = inactive; ? = inconclusive; . = no result shown; [ ] = remark or other dose. Unless noted, calls follow the shape of the dose curve; as a rule, active = well fitted curve in the direction sought with a large enough effect; inconclusive = small, poorly fitted or top-dose-only effect, or another doubt; inactive = no such curve, though single readings can be large; an effect the other way counts as inactive or inconclusive. Potency is read from the fitted curve at half-maximal effect.

SMILES | aSyn yeast inh | Mm-Cpn inhibitor | Abeta rescue | ClpP mod | FUS yeast rescue | TDP43 rescue
COc1ccc(N2C(=O)CC(N3CC=C(c4ccccc4)CC3)C2=O)cc1 (stereo not given) | ? | -2.3% | i | -1.3% | i | 22.4µM*
NC1=C([N+](=O)[O-])C(c2ccc3c(c2)OCO3)c2c(c3ccccc3oc2=O)O1 (stereo not given) | -2.1% | -2.9% | i | -5.2% | i | 0.0%
Cc1ccccc1CN1CCc2nc(N3CCN(c4ccccn4)CC3)ncc2C1 | . | . | i | 96.8% | i | 10.0%
COc1ccccc1C1Nc2ccccc2-n2c(-c3ccccc3)c3c(=O)n(C)c(=O)n(C)c3c21 (stereo not given) | . | . | i | 4.4% | i | ?
S=c1[nH]nc(-c2cccs2)n1C1CCCCC1 | -0.2% | -2.5% | i | 31.6µM* | i | 0.0%
C[C@]12CC[C@H]3C(=CCc4cc(O)ccc43)[C@@H]1CCC2=O | 1.7% | -3.1%[15.4 µM] | i | -3.7% | i | 10µM*
NCC(=O)c1ccc(Br)cc1 | . | . | . | -1.8% | . | .
CC(=O)O[C@H]1CC[C@@]2(C)C(=CC[C@@H]3[C@@H]2CC[C@]2(C)C(=O)CC[C@@H]32)C1 | ? | -0.1% | i | -0.3% | i | ?
COc1ccc(/C=C/c2nc(-c3ccccc3O)n(-c3ccccc3)n2)cc1OC | . | . | i | -11.1% | i | ?
S=c1[nH]nc(-c2ccco2)n1Cc1ccccc1 | -1.5% | -6.9% | i | 28.2µM* | i | 20.2%
O=C(CN1CCOCC1)c1ccc2ccccc2c1 | 9.7% | . | . | -11.6% | . | .
COc1ccc(C(=O)C23CN4CN(CN(C4)C2)C3)cc1 | -9.0% | -5.2% | i | -0.2% | i | -23.1%
CC(=O)O[C@@]12CO[C@@H]1C[C@H](OC1OCC(O)C(O)C1O)[C@@]1(C)C(=O)[C@H](O)C3=C(C)[C@@H](OC(=O)[C@H](O)[C@@H](NC(=O)c4ccccc4)c4ccccc4)C[C@@](O)([C@@H](OC(=O)c4ccccc4)C12)C3(C)C (stereo not given in full) | 4.7% | -1.5% | i | 1.8% | 10µM* | 6.5%
O=C(c1ccc2c(c1)N(Cc1ccc(F)cc1)C(=O)c1ccccc1S2)N1CCC2(CC1)OCCO2 | . | . | i | 1.0% | i | 27.2%
Cc1nn(-c2nccs2)c2c1C(=O)CC(C)(C)C2Br (stereo not given) | -1.2% | . | i | -1.5% | i | 14.1µM*
Cc1cccc(-n2c(/C=C/c3cccc4ccccc34)nc3ccccc3c2=O)c1 | . | . | i | -1.0% | i | 35.5µM*
CN(C)CCN(Cc1ccccc1)c1ccnc(N(C)C)c1C#N | 2.4% | 0.0% | i | 31.6µM* | i | -5.8%
CC(C)Oc1cc(-n2c(=S)[nH]c3ccccc3c2=O)c(Cl)cc1Cl | -5.3% | -0.7% | i | -8.6% | i | 10µM*
N#CC1(c2ccccc2)CCN(C2CC(=O)N(c3ccc(F)cc3)C2=O)CC1 (stereo not given) | -1.1% | 0.2% | i | -2.8% | i | -1.0%
COc1ccccc1CNC(=O)CCC1N=C2c3ccccc3N=C(SCc3cccc(Cl)c3)N2C1=O (stereo not given) | . | . | i | ? | i | 18.2%
CCn1c(COc2cccc3ccccc23)nnc1SCC(N)=O | 4.0% | ? | i | -2.8% | i | 16.8%
CC1(C)N([O])C(c2ccc(C(=O)O)cc2)=[N+]([O-])C1(C)C | -4.8% | . | . | 0.5% | . | .
COc1cccc(N2CCN(c3c4c(nc5nncn35)CCC4)CC2)c1 | . | . | i | -1.0% | i | ?
COc1cccc(C(C)(O)c2nc(-c3cccc(F)c3)cs2)c1 (stereo not given) | 0.5% | . | ? | -2.9% | i | ?
Cc1oc(-c2cccs2)nc1CSCC(=O)N1CCC2(CC1)OCCO2 | -1.1% | -1.1% | i | 1.41µM* | i | -5.0%
SMILES | aSyn yeast inh | Mm-Cpn inhibitor | Abeta rescue | ClpP mod | FUS yeast rescue | TDP43 rescue
CCCn1cc(S(=O)(=O)c2ccc(OC)cc2)c(=O)c2cc(F)c(N3CCCCCC3)cc21 | . | . | i | ? | i | 13.9%
COc1ccc(C(=O)CCNc2ccc(F)cc2)cc1 | -0.7% | 0.6% | i | 28.2µM* | i | 7.5%
CC(=O)c1cn(CCCOc2ccccc2)c2ccccc12 | 13.9% | 2.1% | i | -0.2% | i | 11.2µM*
C=CCNc1nnc(Sc2ncccc2[N+](=O)[O-])s1 | 1.1% | -1.5% | i | . | i | ?
c1ccc(C2c3ccccc3-n3nncc3CN2CC2CCCCC2)cc1 (stereo not given) | -28.8% | . | i | -5.4% | i | 15.8µM*
COc1ccccc1C(=O)Nc1ccc2c(c1)CC1(C(=O)N(C)C(=O)N(C)C1=O)C1CCCN21 (stereo not given) | -1.8% | -6.6% | i | . | 39.8µM* | -8.9%
CC1(C)Cc2c(sc3c2C(=O)NC(c2cccnc2)N3)CO1 (stereo not given) | 7.6% | 1.6% | i | 31.6µM* | i | -11.0%
C[C@]12CC[C@@H](O)C[C@@H]1CC[C@@H]1[C@@H]2CC[C@]2(C)C(=O)CC[C@@H]12 | 1.2% | 0.8% | i | 0.1% | i | 17.8µM*
CCOc1ccc(S(=O)(=O)NCCc2sc3nc(-c4ccc(C)cc4)nn3c2C)cc1 | . | . | i | -0.4% | i | ?
Cc1nc2ccccc2c(=O)n1-c1nccs1 | -11.7% | . | i | -2.5% | i | 28.2%
CC(C)CC(NC(=O)CCCNC(=O)CCC(=O)OC1O[C@H]2OC3(C)CC[C@H]4[C@H](C)CCC(C1C)C24OO3)C(=O)O (stereo not given in full) | -1.9% | -0.7% | i | . | i | 20µM*
NCC(=O)c1cccc([N+](=O)[O-])c1 | . | . | . | -2.8% | . | .
O=S(=O)(NC1CCCCCCC1)OCC(Cl)(Cl)Cl | -16.1% | 4.9% | i | -0.6% | i | 35.5µM*
O=c1oc2ccccc2c(O)c1[C@H]1c2ccc(O)cc2Oc2c1c(=O)oc1ccccc21 | 0.562µM* | -7.4% | i | 2.2% | i | 5.62µM*
CC1C(OC(=O)CCC(=O)NC(C)(C)CO)O[C@H]2OC3(C)CC[C@H]4[C@H](C)CCC1C24OO3 (stereo not given in full) | -10.1% | -1.5% | i | . | i | 22.4µM*
CCCCn1cnc2cc(NCc3cccc(OC)c3O)ccc21 | -0.4% | -2.4% | i | 31.6µM* | i | 8.9%
COC(=O)c1ccc(C(=O)OC)c(NC(=O)Oc2ccccc2)c1 | 4.9% | -3.8% | i | 2.82µM* | i | -12.8%
O=C(C(=O)N1CCOCC1)c1cn(CCCOc2ccccc2)c2ccccc12 | 5.7% | -4.1% | i | . | i | 9.6%
